Source: ChEMBL document CHEMBL3988442, “University of Dundee, Small-Polar-MMV Screening Library” (2021)

Columns and labels:
[1] = molecular target: T1, Aspartate--tRNA(Asp/Asn) ligase (Mycobacterium tuberculosis (strain ATCC 25618 / H37Rv)) (UniProt P9WFW3); test: Assay for Asp RNA synthetase-1 from Mycobacterium tuberculosis; type: functional; design: scale not given: direction of the effect not stated beside the values; details: 30 µM; also: in the data most compounds retested in dose-response had high values
T1 sequence (whole entry): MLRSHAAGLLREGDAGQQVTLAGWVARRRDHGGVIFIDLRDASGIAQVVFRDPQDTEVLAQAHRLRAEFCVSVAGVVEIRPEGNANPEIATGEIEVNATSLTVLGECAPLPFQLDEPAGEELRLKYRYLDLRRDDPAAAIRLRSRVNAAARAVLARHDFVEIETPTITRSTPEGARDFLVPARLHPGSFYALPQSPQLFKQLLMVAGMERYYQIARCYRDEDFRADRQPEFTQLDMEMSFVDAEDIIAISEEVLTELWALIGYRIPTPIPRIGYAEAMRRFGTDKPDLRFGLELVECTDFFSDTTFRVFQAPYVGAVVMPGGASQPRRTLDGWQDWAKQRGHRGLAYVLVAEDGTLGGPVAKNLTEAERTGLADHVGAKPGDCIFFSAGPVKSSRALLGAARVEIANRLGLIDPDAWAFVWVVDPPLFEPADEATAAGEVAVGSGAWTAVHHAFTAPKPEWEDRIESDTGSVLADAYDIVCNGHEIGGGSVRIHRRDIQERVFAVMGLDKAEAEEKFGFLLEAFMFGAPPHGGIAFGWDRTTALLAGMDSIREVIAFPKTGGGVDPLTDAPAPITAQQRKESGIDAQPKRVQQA

[2] = molecular target: Shiga toxin 2 (Escherichia coli O157:H7) (UniProt P09385+P09386); test: E. coli 0.157:H7 Shiga Toxin SOP - stx2 screening assay; type: functional; design: scale not given: direction of the effect not stated beside the values; details: 30 µM

Structure (SMILES)	Percent Effect [1] [%]	Percent Effect [2] [%]
CCN1CCN(C2CCN(Cc3ncc(C(C)(C)C)o3)CC2)C1=O	-3.69	6.2
COc1ccc(CN(C)[C@@H]2CN(C(=O)c3cccs3)C[C@H]2O)cc1	-4.54	12
Cc1nc(CN(Cc2ccccc2)C2CCS(=O)(=O)C2)oc1C (configuration not stated)	-0.478	24.1
NC(=O)c1cc(NC(=O)NCCc2cc(F)cc(F)c2)ccc1F	4.79	-82
CCc1csc(C2CCCN(C(=O)C3=NN(CC)C(=O)CC3)C2)n1 (configuration not stated)	-5.86	-21.6
Cc1nc(NC(=O)CN2CCc3c(nc(C(C)C)n3C)C2)sc1C	-4.32	5.46
CNc1nc2c(s1)C(=O)CN(C(=O)NCc1ccccc1)C2	1.63	-6.79
Cc1nc2ccccc2nc1CN1CCCC1Cn1cncn1 (configuration not stated)	-6.08	7.83
O=C(C[C@@H]1COC[C@H]2CN(Cc3ccc(F)cc3)C[C@@H]12)N1CCCCO1	3.14	-37.2
CCOc1ncccc1C(=O)N1CCCC1c1c(C)nn(C)c1OC (configuration not stated)	-0.602	-8.49
Cc1c(CN2CCCC(c3[nH]ncc3S(C)(=O)=O)C2)cnn1C (configuration not stated)	-0.927	-23.4
COc1ccccc1OCC(=O)Nc1ncccc1Cl	-0.641	1.67
CCNc1cc2c(nn1)CCN(C(=O)c1ccc(NC3CC3)nc1)C2	-0.723	2.8
CNC(=O)C1(c2cnccn2)CCCN1C(=O)c1ccccc1OC (configuration not stated)	-4.66	-21.4
Cc1[nH]c2ccccc2c1-c1ccnc(NC[C@H](O)CO)n1	0.691	-30.4
O=C(NCc1nncn1-c1ccccc1)C1CC(=O)N(CC2CC2)C1 (configuration not stated)	-2.56	23.5
